From PubChem BioAssay (NCATS) come the findings set out here.

Assay [1] addresses Methanococcus maripaludis chaperonin (MmCpn) (UniProt Q6LX38). As to the kind of experiment: High-Throughput Screening for Modulators of Cytosolic Chaperonin Activity: MmCpn Primary Screen (AID 488978). Further: 0% is about no effect. The procedure, abridged: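 ADP formation read by HTRF Transcreener, 665/590 nm emission after 320 nm excitation. Enzyme: archaeal chaperonin at 50 nM final; substrate ATP 30 uM final; 10 min, 37C, after 5 min compound preincubation at RT.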

Assay [2] addresses Transient receptor potential cation channel subfamily V member 1 (Homo sapiens) (UniProt Q8NER1). Description: HTS Assay for Compounds that Act as Enhancers of the Vanilloid Receptor 1 (AID 488979). Further: 0% is about no effect. The procedure, abridged:
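TRPV1 cells loaded with Fluo-8 calcium dye; compound added and Ca2+ signal (ex 480/em 520 nm) followed 3 min, then capsaicin at EC20 added and read 2 more min to detect enhancement.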

The target in assay [3] is Thyrotropin receptor (Homo sapiens) (UniProt P16473). As to the kind of experiment: qHTS Assay for Antagonists of the Thyroid Stimulating Hormone Receptor (AID 488980). Further: series mostly up to about 58 µM; 0% is about no effect. Put shortly:
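TSHR-HEK293 cells; 70 uM RO 20-1724 PDE inhibitor; compound + EC80 TSH (4 nM final); anti-cAMP cryptate antibody/cAMP-d2 in lysis buffer, 30 min RT; HTRF 665/620 nm read.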
(In general: In qHTS, concentration-response curves come from the screen itself.)

Assay [4] has as its target D(1A) dopamine receptor (Homo sapiens) (UniProt P21728). Description: HTS Assay for Allosteric Agonists of the Human D1 Dopamine Receptor: Primary Screen for Agonists (AID 488981). Further: 0% is about no effect. Put shortly: (§1)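 Tetracycline-induced HEK293 Trex D1 cells with forced coupling to calcium, loaded with no-wash calcium dye; kinetic fluorescence read 180 s after compound addition for agonism, then a further 180 s after an EC20 dopamine challenge for potentiation.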

For assay [5] the target is unchanged. Description: HTS Assay for Allosteric Agonists of the Human D1 Dopamine Receptor: Primary Screen for Potentiators (AID 488982). Further: 0% is about no effect. The procedure, abridged:
as §1

Assay [6] can be described thus: Validation screen for small molecules that induce genotoxicity in human embryonic kidney (HEK293T) cells expressing luciferase-tagged ELG1 (AID 493106). Further: potency means the concentration at half of the fitted maximal effect. The procedure, abridged: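 ELG1-luciferase reporter readout (ONE-Glo, 30 min, room temperature) after 16 hr compound treatment at 37 °C of HEK293T cells at 2,000 per well. Rising luminescence flags genotoxic stress.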

The target of assay [7] is ATPase family AAA domain-containing protein 5 (Homo sapiens) (UniProt Q96QE3). As to the kind of experiment: Validation screen for small molecules that inhibit ELG1-dependent DNA repair in human embryonic kidney (HEK293T) cells expressing luciferase-tagged ELG1 (AID 493107).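 Further: series mostly up to about 46 µM; on the % scale 0 is the no-effect control and ±100 the full control effect; inhibitors lower the ELG1-luciferase luminescence signal; nearly all actives have a fitted effect of over 70% in size.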 Put shortly:
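Luciferase read-out, ONE-Glo, 30 min at room temperature, follows 16 h co-exposure at 37 C of compound and the DNA-damaging agent 5-fluorouridine. Cells: HEK293T with ELG1-luciferase fusion, 2,000 per well, DMSO as vehicle.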

In assay [8] the target is Thyrotropin-releasing hormone receptor (Homo sapiens) (UniProt P34981). As to the kind of experiment: qHTS for Small Molecule Agonists and Allosteric Enhancers of Human TRH Receptor: Validation Screen for Agonists (AID 493127;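 active means calcium activation more than 3 SD above the typical response in the agonist read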;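 further: intracellular calcium rise by fluo-8 fluorescence before TRH EC20 addition; 0% is about no effect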). As to conditions: TRH receptor agonist cell assay; at 2 µM; stronger effect = higher value. The procedure, abridged: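 Compound-evoked intracellular calcium release in fluo-8-loaded TRHR cells, read kinetically on FDSS (Ex 480/Em 530, 1 s/cycle) after 23 nL pintool transfer. Agonist phase preceded 10 nM TRH EC20 addition.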

Assay [9] can be described thus: Nrf2 qHTS screen for inhibitors: Validation (AID 493153; active means well fitted inhibition curve with a large enough effect in the main read-out, with a control signal flat, not every such curve was filed as active). The settings on record: Potency: luciferase luminescence; viability change: measured here: cytotoxicity max response. The procedure, abridged:
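Concentration-response on A549 ARE_Fluc reporter cells exposed 18-24 h at 37 C, 5% CO2. Cytotoxicity read first by CellTiter-Fluor fluorescence (Ex 405/Em 525), then Nrf2 inhibition by BugLite luminescence after 15 min.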

The target of assay [10] is Galactokinase (Homo sapiens) (UniProt P51570). Description: qHTS Validation Assay for Inhibitors of Human Galactokinase (GALK) (AID 493189). Further: 0% is about no effect. The procedure, abridged: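 Luminescence from leftover ATP (Kinase-Glo Plus, 10 min) served as read-out after a 1 h room-temperature reaction of 5 nM GALK, 100 uM galactose and 35 uM ATP at pH8.0.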
The nature of assay [11]: Validation screen for small molecules that induce DNA re-replication in SW480 colon adenocarcinoma cells (AID 504364). Further: 0% is about no effect. Put shortly: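 Image-based DNA content read-out: Hoechst stain 40 min, total nuclear fluorescence intensity (ex 405 nm, em 500-530 nm) after 48 h compound exposure of 250 SW480 cells/well at 37 C, 5% CO2, versus DMSO vehicle.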
The target of assay [12] is Peptidyl-prolyl cis-trans isomerase NIMA-interacting 1 (Homo sapiens) (UniProt Q13526). Description: qHTS Validation Assay to Find Inhibitors of Pin1 (AID 504536; active means well fitted inhibition curve with a large enough effect in the polarisation, with a control signal flat, not every such curve was filed as active; the % refers to the polarisation;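 further: 0% = full Pin1 enzyme wells and -100% = no-enzyme wells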). Put shortly: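 Fluorescence polarization competition: compounds (titration) displace HiFluor-488-labeled Pin1-1b peptide from Pin1 (0.3 uM final) in pH 7.5 HEPES buffer with DTT, 10 min at room temperature; %Activity normalized to no-enzyme wells, curves fitted.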

The target of assay [13] is Phosphoglycerate kinase, glycosomal (Trypanosoma brucei brucei) (UniProt P07378). Description: qHTS Validation Assay to Find Inhibitors of Phosphoglycerate Kinase (AID 504547). Further: potency means the concentration at half of the fitted maximal effect. Put shortly:
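Compounds are pinned into the substrate/PGK mixture, and GAPDH (100nM final) is added to start the reaction by producing 1,3-BPG. After 60 minutes at room temperature, Kinase-Glo Plus is added and luminescence is measured 10 minutes later.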

The target of assay [14] is phosphoglycerate mutase (Leishmania major) (UniProt Q4Q090). Description: qHTS Validation Assay to Find Inhibitors of Phosphoglycerate Mutase (AID 504548). Further: series mostly up to about 58 µM; on the % scale 0 is the no-effect control and ±100 the full control effect. As to conditions: Potency: inhibition qHTS. Put shortly: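 Lm PGAM 1.25nM final; 100 mM TEA pH 7.6, 5 mM MgCl2, 0.01% Tween-20; 45 min RT; Kinase-GloPlus, 10 min; end-point luminescence. Enzyme-free wells as negative controls.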

Assay [15] addresses Ubiquitin carboxyl-terminal hydrolase 1 (Homo sapiens) (UniProt O94782). As to the kind of experiment: Inhibitors of USP1/UAF1: Pilot qHTS (AID 504865). Further: nearly all actives have a fitted effect of over 35% in size. Further: potency means the concentration at half of the fitted maximal effect. Put shortly:
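1nM USP1/UAF1 + cpd, 15 min RT; start w/ Ub-Rho 150nM final; kinetic FL 480/540 nm, 6 reads q60 s. Buffer 50mM HEPES pH 7.8, 0.5mM EDTA, 1mM TCEP, 0.01% Tween-20, 0.1 mg/ml BSA.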

The nature of assay [16]: qHTS for Inhibitors of ATXN expression: Validation of Cytotoxic Assay (AID 588349). Further: on the % scale 0 is the no-effect control and ±100 the full control effect. Put shortly: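 Cytotoxicity counter-screen: ATP-based luminescent viability (CellTiter Glo) after 72 hr exposure of HEK293 cells to a compound titration at 37 degrees C.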
Assay [17] can be described thus: qHTS for Inhibitors of Cell Surface uPA Generation: Validation Assay (AID 493164).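 Further: RAW 264.7 macrophage cells exposed to compound for 18 h; 0% is about no effect.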 Put shortly: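 ATP-Lite luminescence read-out: ATP remains high when uPA activity-dependent LF translocation into the cytoplasm is blocked. RAW 264.7 cells, 18 h compound exposure at 37 C; 7-point titration, 2.45 nM to 38.3 uM final.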
Assay [18] deals with D(1A) dopamine receptor (Homo sapiens) (UniProt P21728). As to the kind of experiment: HTS Assay for Allosteric Agonists of the Human D1 Dopamine Receptor: Primary Screen for Antagonists (AID 488983).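 Further: calcium flux response to an EC80 dopamine challenge measured with no-wash dye; on the % scale 0 is the no-effect control and ±100 the full control effect; nearly all actives have a fitted effect of over 65% in size.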 The procedure, abridged: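 Calcium-flux read-out in inducible HEK293 T-REx cells expressing D1, dye-loaded 30–90 min at room temperature. Kinetic reads: 180 s after compound (agonist phase), then 180 s after an EC80 dopamine challenge.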

Molecules are shown by their SMILES. Records with an inconclusive call do not appear. The source made the active and inactive calls. Unless noted, the call rests on the fitted dose curve; in most records, active means well fitted curve in the direction sought with a large enough effect; inconclusive means small, poorly fitted or top-dose-only effect, or another doubt; inactive means no such curve, though single readings can be large; an effect the other way counts as inactive or inconclusive.

Chain of Galactokinase (Homo sapiens) (P51570 whole entry, looked up): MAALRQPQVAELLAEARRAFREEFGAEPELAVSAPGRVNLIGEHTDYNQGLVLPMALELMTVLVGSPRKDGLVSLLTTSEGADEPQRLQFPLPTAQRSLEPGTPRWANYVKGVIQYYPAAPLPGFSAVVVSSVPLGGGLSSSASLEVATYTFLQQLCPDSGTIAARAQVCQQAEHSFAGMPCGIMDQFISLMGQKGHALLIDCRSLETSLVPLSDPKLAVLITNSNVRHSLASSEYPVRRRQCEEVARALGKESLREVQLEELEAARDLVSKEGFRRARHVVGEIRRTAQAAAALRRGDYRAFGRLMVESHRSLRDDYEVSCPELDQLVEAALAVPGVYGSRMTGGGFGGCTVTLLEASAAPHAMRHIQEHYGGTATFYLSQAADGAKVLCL
Chain of Thyrotropin-releasing hormone receptor (Homo sapiens) (P34981 whole entry, looked up): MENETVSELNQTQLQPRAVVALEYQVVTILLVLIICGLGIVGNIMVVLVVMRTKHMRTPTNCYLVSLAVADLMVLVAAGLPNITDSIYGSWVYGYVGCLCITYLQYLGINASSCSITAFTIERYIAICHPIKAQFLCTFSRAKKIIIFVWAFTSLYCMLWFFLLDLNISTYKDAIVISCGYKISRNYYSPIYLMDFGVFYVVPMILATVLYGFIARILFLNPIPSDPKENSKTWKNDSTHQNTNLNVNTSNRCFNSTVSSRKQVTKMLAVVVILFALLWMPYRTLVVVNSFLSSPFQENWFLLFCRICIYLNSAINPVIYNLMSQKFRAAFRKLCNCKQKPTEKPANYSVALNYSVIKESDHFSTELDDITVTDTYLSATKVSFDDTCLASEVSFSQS
Chain of ATPase family AAA domain-containing protein 5 (Homo sapiens) (Q96QE3 whole entry, looked up, the tested form may be a part): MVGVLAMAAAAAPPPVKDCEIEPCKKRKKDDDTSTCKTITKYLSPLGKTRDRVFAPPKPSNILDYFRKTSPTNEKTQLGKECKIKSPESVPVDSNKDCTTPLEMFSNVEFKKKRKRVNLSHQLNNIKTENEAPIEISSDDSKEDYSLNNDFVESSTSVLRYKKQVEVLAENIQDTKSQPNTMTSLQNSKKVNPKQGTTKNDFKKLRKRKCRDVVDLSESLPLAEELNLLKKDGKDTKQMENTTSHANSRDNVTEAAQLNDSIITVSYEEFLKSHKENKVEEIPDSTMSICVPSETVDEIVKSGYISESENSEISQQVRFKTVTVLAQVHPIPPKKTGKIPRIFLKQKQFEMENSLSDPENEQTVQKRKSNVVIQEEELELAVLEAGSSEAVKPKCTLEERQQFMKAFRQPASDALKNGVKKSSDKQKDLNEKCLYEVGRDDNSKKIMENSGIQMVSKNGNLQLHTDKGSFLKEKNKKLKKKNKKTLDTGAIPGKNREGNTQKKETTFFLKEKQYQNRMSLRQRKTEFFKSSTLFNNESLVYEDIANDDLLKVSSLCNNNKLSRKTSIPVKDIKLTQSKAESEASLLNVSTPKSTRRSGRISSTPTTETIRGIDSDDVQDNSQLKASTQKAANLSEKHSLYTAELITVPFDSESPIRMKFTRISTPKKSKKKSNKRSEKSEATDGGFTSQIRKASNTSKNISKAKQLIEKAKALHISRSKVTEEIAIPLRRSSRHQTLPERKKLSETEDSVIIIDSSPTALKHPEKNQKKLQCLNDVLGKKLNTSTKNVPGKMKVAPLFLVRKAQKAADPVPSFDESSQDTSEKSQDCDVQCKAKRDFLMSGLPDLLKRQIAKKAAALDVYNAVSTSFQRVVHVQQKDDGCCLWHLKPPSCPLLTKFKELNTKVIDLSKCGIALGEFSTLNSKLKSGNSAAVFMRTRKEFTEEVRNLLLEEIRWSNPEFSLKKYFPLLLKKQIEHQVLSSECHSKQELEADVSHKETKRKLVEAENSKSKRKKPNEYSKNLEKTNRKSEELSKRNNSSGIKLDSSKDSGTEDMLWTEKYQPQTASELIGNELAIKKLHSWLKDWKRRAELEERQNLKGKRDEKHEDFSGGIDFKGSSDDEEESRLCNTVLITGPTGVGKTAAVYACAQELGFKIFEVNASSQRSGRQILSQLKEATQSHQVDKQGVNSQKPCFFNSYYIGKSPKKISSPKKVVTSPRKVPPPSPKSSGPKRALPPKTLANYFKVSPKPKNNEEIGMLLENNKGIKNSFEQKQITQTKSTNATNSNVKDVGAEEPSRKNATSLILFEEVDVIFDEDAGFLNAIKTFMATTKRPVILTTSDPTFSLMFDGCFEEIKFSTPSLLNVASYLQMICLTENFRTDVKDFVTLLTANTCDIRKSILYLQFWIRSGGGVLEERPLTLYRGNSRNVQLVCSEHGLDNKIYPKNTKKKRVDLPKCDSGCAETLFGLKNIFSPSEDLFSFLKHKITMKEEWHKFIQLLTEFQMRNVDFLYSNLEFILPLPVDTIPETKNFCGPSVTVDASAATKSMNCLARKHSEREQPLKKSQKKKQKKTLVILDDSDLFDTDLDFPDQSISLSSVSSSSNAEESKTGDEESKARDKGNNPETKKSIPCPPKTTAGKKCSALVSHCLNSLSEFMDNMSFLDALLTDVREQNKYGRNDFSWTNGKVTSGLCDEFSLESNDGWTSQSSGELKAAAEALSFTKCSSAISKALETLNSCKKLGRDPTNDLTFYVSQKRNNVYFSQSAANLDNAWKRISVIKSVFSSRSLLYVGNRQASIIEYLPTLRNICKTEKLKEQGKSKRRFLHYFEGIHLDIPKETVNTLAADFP
Chain of Transient receptor potential cation channel subfamily V member 1 (Homo sapiens) (Q8NER1 whole entry, looked up): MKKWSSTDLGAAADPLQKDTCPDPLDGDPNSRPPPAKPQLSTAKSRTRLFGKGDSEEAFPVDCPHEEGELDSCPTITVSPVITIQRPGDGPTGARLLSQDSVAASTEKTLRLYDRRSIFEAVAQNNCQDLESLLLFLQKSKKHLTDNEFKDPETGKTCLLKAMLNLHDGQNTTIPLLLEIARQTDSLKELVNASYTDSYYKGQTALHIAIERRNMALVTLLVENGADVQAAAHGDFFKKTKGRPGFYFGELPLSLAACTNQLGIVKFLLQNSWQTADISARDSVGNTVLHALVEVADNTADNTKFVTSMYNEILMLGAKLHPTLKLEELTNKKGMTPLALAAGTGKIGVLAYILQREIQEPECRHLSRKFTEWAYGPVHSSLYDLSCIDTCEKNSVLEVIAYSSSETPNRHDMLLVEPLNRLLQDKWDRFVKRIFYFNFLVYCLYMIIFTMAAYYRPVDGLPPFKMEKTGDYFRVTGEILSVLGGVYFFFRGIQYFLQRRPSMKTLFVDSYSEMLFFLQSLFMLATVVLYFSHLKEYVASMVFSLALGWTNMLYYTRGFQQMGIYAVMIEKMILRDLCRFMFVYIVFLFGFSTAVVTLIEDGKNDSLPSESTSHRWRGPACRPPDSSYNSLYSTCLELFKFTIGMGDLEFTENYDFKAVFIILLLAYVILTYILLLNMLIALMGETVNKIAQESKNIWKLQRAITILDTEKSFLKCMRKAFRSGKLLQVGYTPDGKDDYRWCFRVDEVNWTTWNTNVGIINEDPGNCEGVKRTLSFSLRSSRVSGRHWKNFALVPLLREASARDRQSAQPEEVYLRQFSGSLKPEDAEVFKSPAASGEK
Chain of Ubiquitin carboxyl-terminal hydrolase 1 (Homo sapiens) (O94782 whole entry, looked up): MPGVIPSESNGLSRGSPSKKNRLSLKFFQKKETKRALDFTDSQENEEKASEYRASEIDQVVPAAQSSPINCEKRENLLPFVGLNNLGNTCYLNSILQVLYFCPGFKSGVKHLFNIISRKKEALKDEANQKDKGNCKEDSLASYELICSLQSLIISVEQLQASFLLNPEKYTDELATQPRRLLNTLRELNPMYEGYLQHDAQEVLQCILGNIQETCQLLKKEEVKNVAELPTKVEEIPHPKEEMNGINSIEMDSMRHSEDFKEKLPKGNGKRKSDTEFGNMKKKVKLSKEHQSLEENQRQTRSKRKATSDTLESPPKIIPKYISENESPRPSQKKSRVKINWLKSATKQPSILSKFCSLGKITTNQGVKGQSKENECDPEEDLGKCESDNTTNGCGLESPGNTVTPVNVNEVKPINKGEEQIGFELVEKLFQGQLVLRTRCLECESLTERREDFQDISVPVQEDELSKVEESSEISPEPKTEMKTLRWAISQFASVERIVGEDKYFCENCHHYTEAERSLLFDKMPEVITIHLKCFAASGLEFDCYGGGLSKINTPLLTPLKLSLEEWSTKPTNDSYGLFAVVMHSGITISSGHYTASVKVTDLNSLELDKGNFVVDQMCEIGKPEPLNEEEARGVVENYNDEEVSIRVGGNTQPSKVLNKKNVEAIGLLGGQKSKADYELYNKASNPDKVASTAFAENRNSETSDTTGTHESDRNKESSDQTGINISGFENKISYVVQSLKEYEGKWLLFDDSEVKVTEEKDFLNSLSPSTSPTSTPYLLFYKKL
Chain of phosphoglycerate mutase (Leishmania major) (Q4Q090 1-553): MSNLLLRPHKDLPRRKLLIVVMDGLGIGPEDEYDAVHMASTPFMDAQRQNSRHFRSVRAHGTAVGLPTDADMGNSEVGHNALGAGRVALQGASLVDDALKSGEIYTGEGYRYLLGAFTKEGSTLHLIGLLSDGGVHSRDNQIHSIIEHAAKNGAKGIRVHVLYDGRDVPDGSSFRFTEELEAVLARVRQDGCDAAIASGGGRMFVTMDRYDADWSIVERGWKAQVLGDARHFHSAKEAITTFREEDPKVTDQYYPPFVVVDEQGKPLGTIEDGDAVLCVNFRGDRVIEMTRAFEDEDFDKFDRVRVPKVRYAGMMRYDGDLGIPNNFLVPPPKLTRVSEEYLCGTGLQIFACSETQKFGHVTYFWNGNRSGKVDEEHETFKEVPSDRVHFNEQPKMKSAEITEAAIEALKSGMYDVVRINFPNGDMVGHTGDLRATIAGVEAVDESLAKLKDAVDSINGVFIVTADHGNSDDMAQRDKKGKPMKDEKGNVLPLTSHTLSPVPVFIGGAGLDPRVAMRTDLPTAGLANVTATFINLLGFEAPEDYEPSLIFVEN
Chain of Peptidyl-prolyl cis-trans isomerase NIMA-interacting 1 (Homo sapiens) (Q13526 whole entry, looked up): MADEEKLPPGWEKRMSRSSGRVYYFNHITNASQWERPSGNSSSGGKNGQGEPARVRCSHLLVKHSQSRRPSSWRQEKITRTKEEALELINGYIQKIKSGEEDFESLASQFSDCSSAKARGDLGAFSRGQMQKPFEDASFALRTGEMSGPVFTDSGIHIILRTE

`NCCSSCCN`: the compound was classed as inactive in [1], in assay [2] and in assay [3]. The Potency result in assay [4], in [5], in assay [6], in assay [7], in [9] and in assay [10] was “inactive” in each case. Further, the Potency entry in [11], in assay [12], in assay [13], in assay [14], in [15] and in assay [16] was “inactive” each time. The activation in assay [8] is -0.375% (inactive). Besides, the viability change in [9] is -6.08%.

Turning to `COC1=C(OC)C(=O)c2ccccc2C1=O`, the outcome in assay [1], in assay [2], in [3] and in assay [17] was inactive. Also, the Potency result in assay [4], in assay [5], in assay [6], in assay [7], in [10] and in [13] was “inactive” each time. Further, in assay [8], the activation was 0.688% (inactive). Also, the Potency in [15] is 17.8 µM (active).

Consider `Cc1ccc(O)c(N=Nc2ccccc2)n1`, for which the result in assay [1], in [2], in assay [3] and in assay [17] was inactive. The Potency entry in assay [4], in assay [5], in assay [18] and in assay [11] was “inactive” throughout. In addition, the Potency in assay [6] was 2.59 µM (active); in assay [13], 10.7 µM (active). In addition, in assay [8], the activation is 0.875% (inactive).

As for `COc1ccccc1CNCCCCCCNCCCCCCCCNCCCCCCNCc1ccccc1OC`, the call in assay [1], in assay [2] and in assay [3] was inactive. The Potency entry in assay [4], in assay [5], in assay [6], in [7], in assay [9] and in [10] was “inactive” throughout. Moreover, the Potency result in [11], in [12], in assay [13] and in assay [15] was “inactive” in each case. In addition, in [8], the activation was 0.938% (inactive). The viability change in assay [9] is -8.09%.

On to `NC(CCCP(=O)(O)O)C(=O)O` (centres undefined), for which the result in assay [1], in assay [2] and in assay [3] was inactive. The Potency result in assay [4], in assay [18], in assay [6], in [7], in assay [9] and in assay [10] was “inactive” in each case. The Potency entry in assay [11], in assay [12], in assay [13], in assay [14] and in assay [16] was “inactive” throughout. Also, the activation in assay [8] was 0.562% (inactive). Moreover, the viability change in assay [9] is 3.42%.

Turning to `CCCCCCCCCCCCCCCCCCNC(=O)OCC(COP(=O)([O-])OCC[n+]1ccsc1)OC` (centres undefined), the result in assay [1], in assay [2], in assay [3] and in assay [17] was inactive. The Potency result in assay [4], in [5], in [6], in assay [9], in [10] and in assay [12] was “inactive” each time. In addition, the Potency result in [13] and in assay [14] was “inactive” in each case. Also, the activation in assay [8] was 0.875% (inactive). For the same compound, the viability change in [9] is 1.65%.

On to `Brc1c(Br)c(Br)c2n[nH]nc2c1Br`, for which the compound was called inactive in assay [1], in assay [2], in assay [3] and in assay [17]. The Potency entry in assay [4], in assay [5], in [18], in [10], in assay [11] and in assay [12] was “inactive” each time. For the same compound, the Potency entry in assay [13], in assay [14] and in assay [16] was “inactive” each time. For the same compound, the activation in assay [8] was 0.938% (inactive).
